The values that follow come from PubChem BioAssay (EPA / NIEHS).

Records with an inconclusive call do not appear. Calls of active or inactive are those of the source. How the source made its calls: active means hit-call score of the fitted dose curve at least 0.9, where 1 is the maximum; inconclusive means response in the unintended direction; inactive means score below 0.9.

Sequence of Bile acid receptor (Homo sapiens) (Q96RI1 whole entry, looked up, the tested form may be a part): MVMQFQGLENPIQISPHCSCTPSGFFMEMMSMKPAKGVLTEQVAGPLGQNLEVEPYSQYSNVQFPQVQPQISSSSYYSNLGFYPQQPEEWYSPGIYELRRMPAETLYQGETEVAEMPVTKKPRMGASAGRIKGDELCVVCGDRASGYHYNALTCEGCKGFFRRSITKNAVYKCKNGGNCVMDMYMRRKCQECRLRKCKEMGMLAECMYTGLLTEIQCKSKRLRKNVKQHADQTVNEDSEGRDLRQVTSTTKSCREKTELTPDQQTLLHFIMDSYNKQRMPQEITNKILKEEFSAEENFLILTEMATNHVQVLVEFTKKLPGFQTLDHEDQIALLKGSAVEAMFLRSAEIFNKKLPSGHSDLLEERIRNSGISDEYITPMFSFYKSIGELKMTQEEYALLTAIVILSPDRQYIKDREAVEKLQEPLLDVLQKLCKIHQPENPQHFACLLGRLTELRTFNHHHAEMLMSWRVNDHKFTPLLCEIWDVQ

This assay concerns the target Bile acid receptor (Homo sapiens) (UniProt Q96RI1). The assay is described as follows: ATG_FXR_TRANS: Attagene TRANS-FACTORIAL HepG2 Assay for Farnesoid X Receptor (FXR) (AID 2282979).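 Further: hits raise reporter mRNA above DMSO so AC50 marks FXR activation.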 Conditions: HepG2 Attagene TRANS FXR-GAL4 reporter transcription. The method, then:
ATG_TRANS is a cell-based, multiplexed-readout assay that uses HepG2, a human liver cell line, with measurements taken at 24 hours after chemical dosing in a 24-well plate.ATG_FXR_TRANS is one of 30 assay component(s) measured or calculated from the ATG_TRANS assay. It is designed to make measurements of mRNA induction, a form of inducible reporter, as detected with fluorescence intensity signals by Reverse transcription polymerase chain reaction (RT-PCR) and Capillary electrophoresis technology.Data from the assay component ATG_FXR_TRANS was analyzed into 1 assay endpoint. This assay endpoint, ATG_FXR_TRANS, was analyzed in the positive analysis fitting direction relative to DMSO as the negative control and baseline of activity. Using a type of inducible reporter, measures of mRNA for gain-of-signal activity can be used to understand the reporter gene at the transcription factor-level as they relate to the gene NR1H4. Furthermore, this assay endpoint can be referred to as a primary readout, because this assay has produced multiple assay endpoints where this one serves a reporter gene function. To generalize the intended target to other relatable targets, this assay endpoint is annotated to the nuclear receptor intended target family, where the subfamily is non-steroidal.
Human liver HepG2 cells are transiently transfected with multiple reporter transcription units (MRTUs) in 6-well plates using FuGene 6 reagent (Roche; 3 ml FuGene/1 mg DNA). The MRTU constructs are regulated by a cis-regulating element (promoter). […] A major difference between the CIS and TRANS system is that in CIS activities of endogenous TFs are measured, whereas the TRANS assay evaluates changes in activities of exogenous, chimeric NR-Gal4 proteins. […] At the end of 24 hour incubation, total RNA was isolated using TriZol reagent (Invitrogen). The isolated RNA is then reverse-transcribed using oligo(dT) primer and Mo-MLV reverse transcriptase (Invitrogen) with DNAse I (Ambion) treatment for 30 min. The one-tenth of the produced cDNA was amplified by PCR using Taq DNA polymerase (Invitrogen) and two reporter sequence-specific primers. The PCR products were fluorescently labeled by primer extension with 6-arboxyfluorescein (6-FAM) 5'-labeled reporter sequence-specific primer (2 min at 95 C, 20 s at 68 C and 10 min at 72 C) and these products were digested with 5U of HpaI (New England Biolabs) for 2h at 37 C. The fragments were purified using Qiaquick PCR columns (Qiagen), analyzed on an ABI 3130xL genetic analyzer (Applied Biosystems) with peak positions identified by using a set of X-rhodamine (ROX)-labeled MapMarker1000 molecular weight standards (BioVentures). The raw capillary electrophoresis data was processed using Attagraph software (Attagene).
On to `O=C(Cl)C(F)(F)C(F)(F)C(F)(F)C(F)(F)C(F)(F)C(F)(F)C(F)(F)F`, for which the call was inactive.

On to `C=C(C)C(=O)OCC(F)(F)C(F)(F)C(F)(F)C(F)F`, for which the call was inactive.

Take `CCOC(=O)CCC(C)=O`: the molecule was classed as inactive.

Regarding `CCn1c2ccccc2c2ccccc21`, the outcome was inactive.

Consider `CCN(CC)c1ccc2c(c1)Oc1cc(N(CC)CC)ccc1C21OC(=O)c2ccccc21`, for which the molecule was classed as inactive.

With `O=C(O)C(F)(F)C(F)(F)C(F)(F)OC(F)(F)F`, the molecule was called inactive.

On to `C#CC(O)CCC` (stereo not given), for which the call was inactive.

Regarding `CC1=CC2C3C=CC(C3)C2C1C` (stereo not given), the call was inactive.

`CCN(CC)c1ccc(C=O)cc1`: the outcome was inactive.

In the case of `CCCCC(CC)COC(=O)c1ccc(N(C)C)cc1` (stereo not given), the molecule was classed as inactive.

Turning to `CC(C)(C)C(=O)C1C(=O)c2ccccc2C1=O`, the molecule was called inactive.

As for `O=C1c2c(O)ccc(Nc3ccc(CCO)cc3)c2C(=O)c2c([N+](=O)[O-])ccc(O)c21`, the molecule was classed as inactive.

As for `CCN=c1cc2oc3cc(NCC)c(C)cc3c(-c3ccccc3C(=O)OCC)c-2cc1C`, the result was inactive.

On to `C=CC(=O)OCC(F)(F)C(F)(F)C(F)(F)C(F)(F)C(F)(F)C(F)(F)C(F)(F)C(F)F`, for which the molecule was classed as inactive.

As to `N#Cc1ccccc1O`, the molecule was called inactive.

In the case of `CN1CN(C)CN(C)C1`, the outcome was inactive.

Regarding `O=S(=O)(Cl)C(F)(F)C(F)(F)C(F)(F)C(F)(F)C(F)(F)C(F)(F)C(F)(F)C(F)(F)F`, the molecule was called inactive.

Consider `NC(=O)C(F)(F)C(F)(F)C(F)(F)C(F)F`, for which the molecule was classed as inactive.

Turning to `CCC(C)CO` (stereo not given), the call was inactive.

For the molecule `CCCC(=O)OCC(COC(=O)CCC)OC(=O)CCC`, the outcome was inactive.

Turning to `CCN=C1C=CC(=C(c2ccc(N(CC)CC)cc2)c2ccc(N(CC)CC)cc2)c2ccccc21`, the call was inactive.

In the case of `CCCCCCCCCCCCCCCCC`, the molecule was called inactive.

Take `FC(F)(F)C(F)(F)C(F)(F)C(F)(F)C(F)(F)C(F)(F)CC[Si](Cl)(Cl)Cl`: the outcome was inactive.

For the molecule `CCCCCCCC/C=C\CCCCCCCC(=O)OCC(O)CO` (stereo not given), the molecule was called inactive.

With `NCC(F)(F)C(F)(F)C(F)(F)C(F)(F)C(F)(F)C(F)(F)F`, the call was inactive.

As for `OCCC(O)CO` (stereo not given), the molecule was classed as inactive.

Turning to `N#CCCOCCC#N`, the outcome was inactive.

With `O=C(O)C(F)(F)C(F)(F)C(F)(F)OC(F)(C(F)(F)F)C(F)(F)F`, the result was inactive.

Consider `Cc1cc(O)c(C(C)(C)C)cc1C(C)(C)C`, for which the molecule was called inactive.

Take `O=C(O)C(F)(F)C(F)(F)C(F)(F)C(=O)O`: the molecule was called inactive.

Consider `O=C(O)CCC(F)(F)C(F)(F)C(F)(F)C(F)(F)C(F)(F)C(F)(F)C(F)(F)F`, for which the molecule was called inactive.

For `CCN(CCO)S(=O)(=O)C(F)(F)C(F)(F)C(F)(F)C(F)(F)C(F)(F)C(F)(F)C(F)(F)C(F)(F)F`, the molecule was called inactive.

Turning to `CN(C(=O)C(F)(F)C(F)(F)C(F)(F)F)[Si](C)(C)C`, the result was inactive.

Turning to `Cc1ccc(O)cn1`, the call was inactive.

With `CCc1cccc(C)c1N(C(=O)C(=O)O)C(C)COC` (stereo not given), the call was inactive.

`CCOC(=O)C1CC(=O)C(=C(O)C2CC2)C(=O)C1` (stereo not given): the molecule was classed as inactive.

Turning to `CCCCCCCC/C=C\CCCCCCCC(=O)N(C)CC(=O)O`, the molecule was classed as inactive.

`OCCCc1cccnc1`: the molecule was called inactive.

`NCC(F)(F)C(F)(F)C(F)(F)C(F)(F)C(F)(F)C(F)(F)C(F)(F)C(F)(F)F`: the outcome was inactive.

As for `O=C1C=CC(=O)N1c1ccc(Cc2ccc(N3C(=O)C=CC3=O)cc2)cc1`, the molecule was classed as inactive.
